Among the test systems are DU-145 prostate; K-562 leukemia; MDA-MB-231 breast; RXF 393 renal; SF-268 CNS; SF-295 CNS; SF-539 CNS; UACC-257 melanoma; M14 melanoma; MALME-3M melanoma.
Common to all, as to test: NCI-60 one-dose screen, 48 h (100 = growth as untreated, 0 = no growth, -100 = all killed)
Common to all, as to details: 10 µM unless noted

Compounds without any hit were thinned out: in the full panel of roughly 83,000, 20% have a hit.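 The endpoint reported here, percent growth, reads 100 for growth as untreated, 0 for no net growth and -100 for all cells dead.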 Values without a mark were called inactive. Activity calls are given as the source filed them. The calls were made as follows: active = growth percent below 10; inactive = the rest.

In the case of `FC(F)(F)c1cc(Nc2cccc(Oc3ccc(NC4=NCCN4)nc3)c2)ccc1Cl`, the growth is -19.3% (active) with DU-145 prostate; -19% (active) in the assay on K-562 leukemia; 9.73% (active) with MDA-MB-231 breast; 18.1% in the assay on RXF 393 renal; 34.8% in the assay with SF-268 CNS; -78.5% (active) in the assay with SF-295 CNS. Also, the values for the growth with SF-539 CNS, in the assay on UACC-257 melanoma and in the assay with M14 melanoma were 51.6%, 27% and -50.7% (active), respectively.
Consider `O=C(CN1CCN(c2cc(=O)n(-c3ccccc3)c3ccccc23)CC1)Nc1nc(-c2ccccc2)cs1`, for which the growth in the assay with DU-145 prostate was 72.7%; with K-562 leukemia it was 22.4%; in the assay on MDA-MB-231 breast it was 62.6%; in the assay with RXF 393 renal, 76.9%; in the assay with SF-268 CNS, 79.2%; in the assay with SF-295 CNS it was 66.7%. In addition, the figures for the growth in the assay with SF-539 CNS, with UACC-257 melanoma and in the assay with M14 melanoma were 77.1%, 48.5% and 69.7%, respectively.
Take `N#Cc1cn(Cc2ccc(Cl)cc2Cl)c(C(=O)c2ccc(Br)cc2)c1N`: the growth was 99.7% in the assay on DU-145 prostate; 94.9% with K-562 leukemia; 88.2% with MDA-MB-231 breast; 95.8% in the assay on RXF 393 renal; 92.7% in the assay with SF-268 CNS; 83.7% with SF-295 CNS. Also, the values for the growth in the assay on SF-539 CNS, in the assay on UACC-257 melanoma and in the assay on M14 melanoma were 81.4%, 92.1% and 98%, respectively.
As for `Nc1nc(N)c2c(n1)NC(c1ccc(Cl)cc1)CC(c1ccc(Nc3nc(NCCO)nc(N4CCOCC4)n3)cc1)=N2` (stereo unspecified), the growth is 86.1% with DU-145 prostate; 31.1% in the assay on K-562 leukemia; 80.5% with MDA-MB-231 breast; 61.2% with RXF 393 renal; 61.8% with SF-268 CNS; 76.2% with SF-295 CNS. Further, the growth with SF-539 CNS is 78.4%; with UACC-257 melanoma, 84.6%; in the assay on M14 melanoma it was 88.1%.
As for `CC(C)(C)c1ccc(C(=O)Nc2nc3ccc(O)cc3s2)cc1`, the growth in the assay on DU-145 prostate is 48.2%; with K-562 leukemia, 8.79% (active); in the assay with MDA-MB-231 breast, 69.5%; with RXF 393 renal, 46.3%; in the assay with SF-268 CNS, 55.9%; with SF-295 CNS, 3.43% (active). The growth in the assay on SF-539 CNS was 38.1%; in the assay on UACC-257 melanoma it was 31.8%; with M14 melanoma, 14.3%.
Turning to `NC(N)=Nc1ccc(Nc2cccc(Oc3ccc(Cl)c(C(F)(F)F)c3)c2)cn1`, the growth in the assay on DU-145 prostate was 38.3%; with K-562 leukemia, -48.8% (active); in the assay on MDA-MB-231 breast it was 47.5%; with RXF 393 renal, 56.6%; in the assay on SF-268 CNS, 53.6%; in the assay on SF-295 CNS, 23.8%. The values for the growth in the assay on SF-539 CNS, in the assay on UACC-257 melanoma and with M14 melanoma were 78.5%, 31.9% and 41.2%, respectively.
As for `N#Cc1cccc(NC(=O)c2cc(-c3ccc(F)cc3F)ccc2O)c1`, the growth is 20.9% in the assay with DU-145 prostate; 11.8% in the assay on K-562 leukemia; -9.34% (active) with MALME-3M melanoma; 6.64% (active) in the assay with MDA-MB-231 breast; 18.7% with SF-268 CNS; -16.9% (active) with SF-295 CNS. Moreover, the growth was 15.1% in the assay with SF-539 CNS and -6.12% (active) in the assay on UACC-257 melanoma.
Turning to `Cc1cccc(/C=C/C(=O)Nc2ncc(Cc3cccc(C)c3)s2)c1`, the growth is 8.51% (active) in the assay on DU-145 prostate; 11.9% in the assay on K-562 leukemia; 33.6% in the assay on MALME-3M melanoma; 38.8% in the assay with MDA-MB-231 breast; 48.2% with SF-268 CNS; -1.79% (active) in the assay on SF-295 CNS. Also, the growth in the assay with SF-539 CNS was 4.05% (active); with UACC-257 melanoma it was 38.3%; in the assay on M14 melanoma, 0.505% (active).
With `Cc1ccc(C2=NN(C)C(=O)C3(CCCC3)C2)cc1`, the growth was 107% with DU-145 prostate; 107% in the assay on K-562 leukemia; 104% with MDA-MB-231 breast; 124% with RXF 393 renal; 98.1% in the assay on SF-268 CNS; 101% in the assay with SF-295 CNS. For the same compound, the growth in the assay with SF-539 CNS was 103%; with UACC-257 melanoma, 100%; with M14 melanoma, 108%.
Take `CCO/C=N/C1=C(C#N)C(c2ccc(F)cc2)c2sc3c(CC)cccc3c2O1` (stereo unspecified): the growth is 19.3% with DU-145 prostate; 8.58% (active) in the assay with K-562 leukemia; 29.7% with MDA-MB-231 breast; -20.6% (active) in the assay with RXF 393 renal; 47.5% in the assay with SF-268 CNS; -6.92% (active) in the assay with SF-295 CNS. Also, the values for the growth with SF-539 CNS, with UACC-257 melanoma and in the assay with M14 melanoma were -12.7% (active), 69.5% and 8.85% (active), respectively.
For the compound `CCc1cccc2c3c(sc12)C(c1ccc(Cl)cc1)C(C#N)=C(/N=C/c1ccc(Cl)cc1)O3` (stereo unspecified), the growth was 12.1% in the assay on DU-145 prostate; 10% with K-562 leukemia; 33.8% with MDA-MB-231 breast; -31% (active) in the assay with RXF 393 renal; 58.3% in the assay on SF-268 CNS; -22.7% (active) with SF-295 CNS. The growth with SF-539 CNS was -7.57% (active); with UACC-257 melanoma it was 60.4%; with M14 melanoma it was 1.34% (active).
For `CCO/C=N/C1=C(C#N)C(c2ccc(OC)cc2)c2sc3c(CC)cccc3c2O1` (stereo unspecified), the growth was 17.6% with DU-145 prostate; 14.5% with K-562 leukemia; 31.7% in the assay on MDA-MB-231 breast; -21% (active) in the assay with RXF 393 renal; 61.5% in the assay on SF-268 CNS; 3.52% (active) with SF-295 CNS. Also, the results for the growth in the assay with SF-539 CNS, in the assay on UACC-257 melanoma and with M14 melanoma were 4.01% (active), 73.8% and 16.1%, respectively.
For `NC(=O)c1cccc(C#CCNC[C@H]2C[C@@H](n3ccc4c(Cl)ncnc43)[C@H](O)[C@@H]2O)c1`, the growth with DU-145 prostate is 108%; in the assay with K-562 leukemia it was 111%; in the assay with MDA-MB-231 breast, 101%; in the assay on RXF 393 renal, 107%; in the assay on SF-268 CNS, 102%; in the assay on SF-295 CNS it was 105%. In addition, the growth is 98.9% in the assay on SF-539 CNS, 98.2% in the assay with UACC-257 melanoma and 104% in the assay on M14 melanoma.

The values are drawn from PubChem BioAssay (NCI).
